“And” between values parts separate entries of the source, which are not always exact repeats. Equal values may be shown once. Inconclusive results are not listed. Some compounds were tested as several samples or in several runs, with calls that do not always agree. The source made the active and inactive calls. The call rests on the fitted dose curve; in most records, active means well fitted curve in the direction sought with a large enough effect in the repeat runs; inconclusive means weak or mixed curves; inactive means no such curve, though single readings can be large; an effect the other way counts as inactive or inconclusive.

This note sets out measurements from PubChem BioAssay (Tox21).

Assay [1] in a line: A CellTox Green Cytotoxicity Assay to monitor cytotoxicity in HEK293 cells - 40 hour (AID 1224871). Further: nearly all actives have a fitted effect of over 45% in size. Further: potency means the concentration at half of the fitted maximal effect. Summed up: (§1)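 Homogeneous no-lysis format: HEK293 cell suspension mixed with CellTox Green reagent, seeded, incubated 5 h at 37 C/5% CO2, then dosed by pintool with compound in DMSO.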
Assay [2] is described as follows: qHTS RealTime-Glo MT Cell Viability Assay in HEK293 cells - 16 hour (AID 1224872). Further: nearly all actives have a fitted effect of over 50% in size. Further: potency means the concentration at half of the fitted maximal effect. On activity change, negative = cytotoxicity: top concentration of the series differs between compounds. Summed up:
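Reads taken at 0, 8, 16, 24, 32 and 40 h from the same wells. HEK293 cells (600/well) carried RealTime-Glo reagents from seeding, with compound added after a 5 h settle at 37 C.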
(In general: In qHTS, concentration-response curves come from the screen itself.)

Assay [3] can be described thus: qHTS RealTime-Glo MT Cell Viability Assay in HepG2 cells - 8 hour (AID 1224873). Further: nearly all actives have a fitted effect of over 55% in size. Further: potency means the concentration at half of the fitted maximal effect. Summed up:
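HepG2 cells (600/well) mixed with RealTime-Glo MT reagent, settled 5 h at 37 C/5% CO2 before compound addition. Nonlytic NanoLuc luminescence from viable-cell prosubstrate reduction read repeatedly during 40 h treatment at 37 C.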

Assay [4] is described as follows: qHTS RealTime-Glo MT Cell Viability Assay in HEK293 cells - 40 hour (AID 1224874). Further: nearly all actives have a fitted effect of over 50% in size. Further: potency means the concentration at half of the fitted maximal effect. The following applies: RealTime-Glo luminescence; max response: stronger effect = lower value. The procedure, abridged:
(§2)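 Measured as luminescence from the same continuously cultured HEK293 wells at successive time points (0, 8, 16, 24, 32, 40 h) after compound addition. Reagent present from seeding; dosing at 5 h; incubation 37 C.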

Assay [5] is described as follows: A CellTox Green Cytotoxicity Assay to monitor cytotoxicity in HEK293 cells - 24 hour (AID 1224875). Further: nearly all actives have a fitted effect of over 45% in size. Further: potency means the concentration at half of the fitted maximal effect. On activity change: series mostly up to about 77 µM. Summed up: as §1
Assay [6] in a line: A CellTox Green Cytotoxicity Assay to monitor cytotoxicity in HepG2 cells - 16 hour (AID 1224876). Further: nearly all actives have a fitted effect of over 45% in size. Further: potency means the concentration at half of the fitted maximal effect. Summed up: (§3)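 Fluorescent DNA-binding dye, 600 HepG2 cells/well, 5 h preincubation then compound in DMSO; same plates read at 0–40 h, 37 C.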
Assay [7] in a line: qHTS RealTime-Glo MT Cell Viability Assay in HepG2 cells - 32 hour (AID 1224877). Further: nearly all actives have a fitted effect of over 55% in size. Further: potency means the concentration at half of the fitted maximal effect. The procedure, abridged: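 HepG2 suspension premixed with RealTime-Glo reagents is plated at 600 cells per well and left 5 h at 37 C/5% CO2. Compounds in DMSO then go in, and bioluminescence reflecting viable cell number is recorded over 40 h.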
Assay [8] is described as follows: A CellTox Green Cytotoxicity Assay to monitor cytotoxicity in HepG2 cells - 24 hour (AID 1224878). Further: nearly all actives have a fitted effect of over 45% in size. Further: potency means the concentration at half of the fitted maximal effect. The procedure, abridged: as §3
Assay [9] in a line: A CellTox Green Cytotoxicity Assay to monitor cytotoxicity in HepG2 cells - 40 hour (AID 1224879). Further: nearly all actives have a fitted effect of over 40% in size. Further: potency means the concentration at half of the fitted maximal effect. Summed up:
as §3

The nature of assay [10]: qHTS RealTime-Glo MT Cell Viability Assay in HEK293 cells - 0 hour (AID 1224880). The procedure, abridged:
as §2
On the % scale 0 is the no-effect control and ±100 the full control effect.

`COC(=O)c1cc(S(N)(=O)=O)ccc1OC`: the Potency result in [1], in assay [2], in assay [3], in assay [5], in assay [6] and in [7] was “inactive” in each case. Further, the Potency result in assay [8], in assay [9] and in assay [10] was “inactive” throughout. In addition, the max response in assay [4] is 7.1% (inactive).
Take `Cc1cc2nc3ccc(=[N+](C)C)cc-3sc2cc1N`: the Potency entry in assay [1], in assay [5], in assay [6], in assay [8] and in assay [9] was “inactive” in each case. Also, the Potency was 2.13 µM (active) in [2], 9.52 µM (active) in assay [3], 2.13 µM (active) in assay [4] and 19 µM (active) in assay [7].
With `O=S(=O)(c1ccccc1)c1ccc(Cl)cc1`, the Potency result in [1], in [2], in assay [3], in [5], in [6] and in assay [7] was “inactive” throughout. The Potency result in assay [8], in assay [9] and in assay [10] was “inactive” in each case. The max response in assay [4] was -0.98% (inactive).
Take `CCC(=O)Oc1ccc(/C(CC)=C(\CC)c2ccc(OC(=O)CC)cc2)cc1`: the Potency result in assay [1], in assay [3], in assay [5], in assay [6], in assay [7] and in assay [8] was “inactive” throughout. Besides, the Potency result in assay [9] was “inactive”. In addition, the Potency is 24.5 µM (active) in assay [2] and 17.4 µM (active) in [4].
As for `O=Cc1c(Cl)cccc1Cl`, the Potency entry in assay [1], in assay [2], in assay [3], in assay [5], in assay [6] and in assay [7] was “inactive” each time. Also, the max response in assay [4] was -15.3% (inactive).
For `COC(OC)(C(=O)c1ccccc1)c1ccccc1`, the Potency entry in assay [1], in assay [2], in [3], in [5], in assay [6] and in [7] was “inactive” in each case. In addition, the Potency entry in assay [8] and in assay [9] was “inactive” each time. Also, the max response in [4] is 1.09% (inactive).
Regarding `C1COCO1`, the Potency result in assay [1], in assay [2], in [3], in assay [5], in assay [6] and in [7] was “inactive” each time. Moreover, the Potency result in assay [8], in assay [9] and in assay [10] was “inactive” each time. The max response in [4] is -1.05% (inactive).
On to `CC(C)OCC1CO1` (configuration not stated), for which the Potency entry in assay [1], in assay [2], in assay [3], in [5], in assay [6] and in [7] was “inactive” in each case. The Potency result in assay [8], in [9] and in [10] was “inactive” throughout. Further, the max response in assay [4] is 11.5% (inactive).
For the molecule `CCCCCCCC/C=C\CCCCCCCC(=O)OC(CO)CO`, the Potency entry in assay [1], in assay [2], in assay [3], in assay [5], in assay [6] and in [7] was “inactive” each time. Further, the Potency result in assay [8] and in assay [9] was “inactive” each time. Also, the max response in [4] was 0.119% (inactive).
Turning to `Cc1oncc1C(=O)Nc1ccc(C(F)(F)F)cc1`, the Potency result in assay [1], in [2], in [3], in assay [5], in [6] and in assay [7] was “inactive” throughout. The Potency entry in assay [8] is “inactive”. Further, the max response in assay [4] was 8.36% (inactive) and -3.36% (inactive). Besides, the Potency in assay [9] was 54.9 µM (active) and inactive.
In the case of `CCCCC(CC)COC(=O)COc1ccc(Cl)cc1C` (configuration not stated), the Potency entry in [1], in [2], in assay [3], in assay [5], in assay [6] and in assay [7] was “inactive” each time. The Potency result in assay [8], in assay [9] and in [10] was “inactive” throughout. The max response in assay [4] is 14.7% (inactive).
On to `CCCOC(=O)c1ccc(C(=O)OCCC)nc1`, for which the Potency entry in assay [1], in assay [2], in assay [3], in assay [5], in assay [6] and in [7] was “inactive” throughout. The Potency entry in assay [8] is “inactive”. Moreover, the max response in assay [4] is 7.22% (inactive).
As for `CC1C2CC(CC2C2CCCC(O)C2)C1(C)C` (configuration not stated), the Potency in assay [1] is 49 µM (active); in assay [5] it was 49 µM (active); in assay [6], 38.9 µM (active); in assay [8], 43.6 µM (active); in assay [9], 43.6 µM (active). The Potency result in assay [2], in assay [3], in assay [7] and in [10] was “inactive” in each case. Further, the max response in [4] is -15.9% (inactive).
Take `Nc1ccc(C(=O)OCCCOC(=O)c2ccc(N)cc2)cc1`: the Potency entry in assay [1], in assay [3], in assay [5], in assay [6], in [7] and in assay [8] was “inactive” throughout. Also, the Potency result in [9] and in assay [10] was “inactive” in each case. Also, the Potency is 49 µM (active) in assay [2] and 38.9 µM (active) in assay [4].
Consider `CC(CCc1ccc2c(c1)OCO2)NN` (configuration not stated), for which the Potency entry in assay [1], in [2], in [3], in assay [5], in assay [6] and in assay [7] was “inactive” throughout. The Potency result in assay [8] and in assay [9] was “inactive” throughout. Also, in assay [4], the max response was 6.86% (inactive).
`CO/N=C1\CN(c2nc3c(cc2F)c(=O)c(C(=O)O)cn3C2CC2)CC1CN` (configuration not stated): the Potency entry in [1], in assay [2], in assay [3], in assay [5], in [6] and in assay [7] was “inactive” throughout. For the same molecule, the Potency entry in [8], in [9] and in assay [10] was “inactive” throughout. Also, the max response in assay [4] is 8.45% (inactive).
For the molecule `CCCCC(CC)CNCC(CC)CCCC` (configuration not stated), the Potency entry in assay [1], in [2], in [3], in [5], in assay [6] and in assay [7] was “inactive” throughout. The Potency result in assay [8] and in assay [9] was “inactive” each time. Moreover, the max response in assay [4] is 8.85% (inactive).
Consider `c1ccc(COCc2ccccc2)cc1`, for which the Potency result in assay [1], in [2], in assay [3], in [5], in [6] and in assay [7] was “inactive” in each case. In addition, the Potency entry in [8], in assay [9] and in assay [10] was “inactive” in each case. The max response in assay [4] is 16.4% (inactive).
For `CC(C)(CCl)c1ccccc1`, the Potency result in assay [1], in [2], in assay [3], in [5], in assay [6] and in assay [7] was “inactive” in each case. Further, the Potency entry in [8], in assay [9] and in assay [10] was “inactive” throughout. In assay [4], the max response was 4.77% (inactive).
Regarding `C=CCCCCCCCCCCCCCCCC`, the cytotoxicity increase in [1] is -6.74% [at 6.97 µM] (inactive); in assay [6] it was -18.8% [at 6.97 µM] (inactive). Further, the activity change, negative = cytotoxicity was -3.07% [at 6.97 µM] (inactive) in assay [2] and -0.1% [at 6.97 µM] (inactive) in [10]. Besides, the viability change, negative = cytotoxic in assay [3] was -17.7% [at 6.97 µM] (inactive). Further, in assay [4], the max response is -5.15% (inactive). Also, in assay [5], the activity change is -1.9% [at 6.97 µM, stronger effect = higher value] (inactive). For the same molecule, the activity change, negative = cytotoxic in assay [7] is 7.54% [at 6.97 µM] (inactive). For the same molecule, the cytotoxicity in assay [8] is -19.1% [at 6.97 µM] (inactive).
